VLA-4 inh: inhibition in human VLA-4 binding assay, primary screen, VLA-4 allosteric modulator project, MLPCN library, flow cytometry, VLA-4 expressing cells. Integrin alpha-4 (Homo sapiens), P13612. actives 0.2% (n = 330,000). AID 2557, 2010. ligand binding flow cytometry. inhibition, % (about 7 µM as worked out from the volumes in the protocol); in the data active = inhibition above about 50%
GASC-1 inh: inhibitors of GASC-1 histone demethylase, primary screen, biochemical, fluorescence, DELFIA europium. actives 0.069% (n = 330,000). GST-JMJD2C(1-420) H3K9me3 demethylation. AID 2099, 2009. inhibition, % at 2.35 µM. Lysine-specific demethylase 4C (Homo sapiens), Q9H3R0;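 active = more than half of a compound's replicate wells show inhibition beyond 50%, single wells judged on their own value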;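 note: signal counts dimethyl H3K9 product captured on neutravidin plate; 0% = median of DMSO wells and 100% = 0.3 times that DMSO median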
Target sequence (Q9H3R0 1-420 limits assumed): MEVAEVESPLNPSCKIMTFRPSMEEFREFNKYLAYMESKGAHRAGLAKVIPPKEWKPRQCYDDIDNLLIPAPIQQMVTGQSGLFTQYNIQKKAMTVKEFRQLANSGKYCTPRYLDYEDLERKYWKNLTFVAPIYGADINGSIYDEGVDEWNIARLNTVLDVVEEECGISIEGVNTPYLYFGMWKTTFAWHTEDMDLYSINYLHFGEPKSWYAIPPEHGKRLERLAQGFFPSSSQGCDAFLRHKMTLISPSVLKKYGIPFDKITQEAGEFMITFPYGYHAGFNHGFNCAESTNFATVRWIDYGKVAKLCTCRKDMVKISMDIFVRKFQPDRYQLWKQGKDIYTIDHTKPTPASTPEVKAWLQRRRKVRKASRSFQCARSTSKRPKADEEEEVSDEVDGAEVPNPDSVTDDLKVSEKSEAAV
PolyA inhibitor: polyadenylation inhibitors in yeast reporter cells, primary screen, luminescence, S. cerevisiae | S. cerevisiae SKY197-pL101 polyadenylation reporter, beta-gal luminescence; efflux-impaired pdr1/pdr3 knockout yeast; score 100 = 6 SD above DMSO | activity score, % at 12 µM | actives 0.02% (n = 300,000) | AID 1875, 2009;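 active = lowest replicate activity score at least 50, where 100 means six control SD above control mean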;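 note: yeast exposed to compound for 9 h at 30 °C; higher score means more reporter readthrough which indicates perturbed polyadenylation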
ABCB6 inh MLPCN: ABCB6 transporter inhibitors, primary screen, K562-ABCB6 cells, flow cytometry, MLPCN library; ATP-binding cassette sub-family B member 6 (Homo sapiens), Q9NP58; K562-ABCB6 porphyrin accumulation, 1 h; stronger effect = lower value; fluorescence ratio to DMSO, % at 10 µM; actives 0.19% (n = 360,000);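 active = fluorescence ratio to DMSO below 75%, the collection mean minus 3 SD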;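 note: signal is porphyrin accumulated inside mitochondria; 100% equals median channel fluorescence of DMSO control wells; lower ratio means ABCB6 inhibition with less porphyrin fluorescence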
ABCB6 blocker 1: ABCB6 transporter inhibitors, confirmation, K562-ABCB6 cells, flow cytometry, cherry pick 1; shares compounds with ABCB6 inh MLPCN; K562-ABCB6 porphyrin accumulation, 1 h; stronger effect = lower value; 700 tested, under 10 active; ratio response (% of DMSO), % at 10 µM;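 active = repeat-averaged ratio response below 75% of DMSO, the collection mean minus 3 SD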;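 note: median porphyrin fluorescence at 575 nm with 488 nm excitation from mitochondria; lower ratio means less porphyrin signal so ABCB6 inhibition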
Active calls of the source: *; ? = inconclusive; nt = no result given. Only some compounds are listed: those with a hit (about 0.44% of all), similar ones and a draw of the others.

SMILES	VLA-4 inh	GASC-1 inh	PolyA inhibitor	ABCB6 inh MLPCN	ABCB6 blocker 1
CC(C)(C)c1cc(NC(=O)Nc2ccccc2)no1	1.3	3.4	2.3	98.0	nt
COC(=O)C1(C)NC(c2ccc(O)cc2)C2C(=O)N(c3ccc4c(c3)OCCO4)C(=O)C21 (stereo not drawn)	5.0	1.0	20.3	95.0	nt
c1ccc(CNc2nc(N3CCOCC3)nc(N3CCOCC3)n2)cc1	11.9	-10.6	-19.1	101.0	nt
CC1(C(=O)NS(=O)(=O)c2ccccc2)CCN1C(=O)C1(c2ccccc2)CCCC1 (stereo not drawn)	nt	nt	nt	103.0	nt
Cc1ccc(C)c(S(=O)(=O)N2CCN(C(=O)Cc3ccsc3)CC2)c1	-0.1	-11.9	-4.7	98.0	nt
CCc1ccc(C(O)c2ncc(-c3ccccc3OC)[nH]2)cc1 (stereo not drawn)	nt	nt	nt	73.0*	98.0
COc1ccc2cc(C(=O)N3CCN(Cc4ccc5c(c4)OCO5)CC3)[nH]c2c1	11.7	?	-4.1	103.0	nt
Cc1ccccc1C(=O)N1CCN(c2ccc(NC(=O)Cc3ccccc3)cc2)CC1	-9.0	1.9	15.6	97.0	nt
COC(=O)C1CCN(S(=O)(=O)c2c[nH]c(=O)[nH]c2=O)CC1	nt	nt	nt	94.0	99.0
c1ccc(Cn2nnc3c(NCCN4CCOCC4)ncnc32)cc1	-3.6	-3.1	-9.2	91.0	nt
CCOC(=O)C1CCN(S(=O)(=O)c2cc(Cl)c(C)cc2OC)CC1	26.5	5.0	14.6	92.0	98.0
COC(=O)C1=CNC=C(C(=O)OC)C1c1cccc2ccccc12	5.1	40.6	-1.5	71.0*	105.0
COc1ccc2cc(C(=O)C3CCCN(C(=O)CSc4nnc(C)o4)C3)ccc2c1 (stereo not drawn)	3.8	-8.3	-7.2	113.0	nt
COc1ccc(NC(=O)C2Cc3c(-c4cccc(F)c4)ccnc3O2)cc1OC (stereo not drawn)	nt	nt	nt	69.0*	103.0
O=C(c1cc(-c2ccccc2Cl)nc2ccc(Br)cc12)N1CCN(c2ccccn2)CC1	-3.1	-23.5	11.5	94.0	nt
O=C(CSc1nnc2c(Cl)cc(C(F)(F)F)cn12)N(Cc1ccccc1)Cc1ccccc1	9.6	-2.6	10.9	74.0*	97.0
c1ccc(CC(Cc2ccccc2)c2ccccn2)cc1	nt	nt	nt	99.0	nt
Cc1ccnc(NC(=O)COC(=O)c2ccc(F)cc2F)n1	0.1	4.5	3.8	94.0	nt
Cc1ccc(C)c(N2CCN(S(=O)(=O)c3c(C)noc3/C=C/N(C)C)CC2)c1	18.2	-12.7	-8.7	103.0	nt
CC(C)C[C@H](NC(=O)Nc1ccccc1F)C(=O)O	-6.6	19.5	10.0	45.0*	98.0
CCN(CC)CCCN(C(=O)c1ccc(OC)cc1)c1nc(-c2ccc(OC)cc2)cs1	2.7	-16.2	-18.2	98.0	nt
COc1ccc(NC(=O)[C@H](COCc2ccccc2)NC(=O)OC(C)(C)C)cc1	7.4	10.8	7.7	97.0	nt
Cc1ccc([N+](=O)[O-])cc1S(=O)(=O)Nc1ccc(C(=O)N(C)C)cc1	2.0	1.2	11.4	96.0	nt
O=C(CNCC1CCCCC1)Nc1cccc(S(=O)(=O)N2CCOCC2)c1	11.8	10.3	3.2	102.0	nt
Cc1cc(Br)c(NC(=O)COC(=O)CSc2nnc(-c3ccc(Cl)cc3)o2)c(Br)c1	7.6	-2.6	8.3	98.0	nt
SMILES	VLA-4 inh	GASC-1 inh	PolyA inhibitor	ABCB6 inh MLPCN	ABCB6 blocker 1
Cn1cccc1CC(=O)N/N=C/c1cccc2ccccc12	0.1	-1.7	-2.8	94.0	nt
CCn1cc(C(=O)NCC2CCCO2)c(=O)c2cc(S(=O)(=O)N3CCCCCC3)ccc21 (stereo not drawn)	12.7	-3.5	-8.6	95.0	nt
Cc1ccc(C(=O)NCCN2CCNC2=O)cc1	5.8	-1.8	11.0	98.0	nt
CC(Sc1nnc(COc2ccc([N+](=O)[O-])cc2)n1-c1ccccc1)C(=O)O (stereo not drawn)	3.9	-8.8	9.5	103.0	nt
C=CCNC(=O)C(=O)NN=C1CCN(C)CC1	-4.9	4.3	-4.1	99.0	nt
Cc1nc2c(C(=O)N3CCOCC3)cnn2c(C)c1Cc1ccc(Cl)cc1	3.9	1.7	-16.4	89.0	99.0
CC1(C(=O)NS(=O)(=O)c2ccc(Cl)s2)CCN1C(=O)C1(c2ccc(Cl)cc2)CCC1 (stereo not drawn)	nt	nt	nt	95.0	100.0
COC(=O)c1cc2c(ccn2-c2ccc(F)cc2)n1CC(C)C	2.2	-8.8	-6.6	92.0	nt
CCC(C(=O)NCc1ccco1)n1nc(C)c2c(C)n(-c3ccc(C)cc3)nc2c1=O (stereo not drawn)	8.2	-2.7	-15.6	94.0	nt
CC(=O)Nc1ccc(NC(=O)C2Cc3c(-c4cccc(NC(C)=O)c4)ccnc3O2)cc1 (stereo not drawn)	nt	nt	nt	97.0	nt
N#C/C(C(=O)N1CCOCC1)=C1\Nc2ccccc2S1	-10.0	-6.3	6.4	103.0	nt
COc1ccc([C@@H]2Sc3cc(OC)ccc3N(CCN(C(C)C)C(C)C)C(=O)[C@H]2OC(C)=O)cc1	6.1	3.2	-4.9	51.0*	101.0
CSc1ccc(CNC(=O)C2Cc3cc(S(=O)(=O)N4CCCC4)ccc3N2C(C)=O)cc1 (stereo not drawn)	6.1	15.6	-20.8	97.0	nt
CCCCNC(=O)c1ccc2c(c1)S(=O)(=O)c1ccccc1C2=O	1.1	-15.9	-18.1	100.0	nt
Cc1ccc(NC(=O)c2cc(S(=O)(=O)N3CCCCC3)ccc2N2CCOCC2)c(C)c1	nt	nt	nt	106.0	nt
CCOC(=O)C1CCN(C(=O)CCc2nnc3ccc(N4CCC(C)CC4)nn23)CC1	-11.9	2.1	-7.5	99.0	100.0
COc1ccc(C2=NOC(Cn3nc(C(=O)NCc4cccc(C(F)(F)F)c4)cc3-c3ccccc3)C2)cc1 (stereo not drawn)	-4.1	11.3	-1.4	102.0	nt
COc1ccc(OC)c(CN2CCN(C(=O)c3ccco3)CC2)c1	3.3	0.3	3.6	101.0	nt
Cc1cccc(NC(=S)N2CCC(c3nc4ccccc4o3)CC2)c1	-7.1	5.1	-10.8	100.0	nt
CC(C)N1CC(C(=O)Nc2ccc(Cl)c([N+](=O)[O-])c2)CC1=O (stereo not drawn)	8.2	14.4	2.6	97.0	nt
CCOC(=O)C1CCN(S(=O)(=O)c2ccc(Br)c(OCC)c2)CC1	13.1	11.1	10.3	91.0	99.0
CNC(=O)C(=O)Nc1ccc(C)cc1C	5.0	1.3	13.1	97.0	nt
COc1ccc(NC(=S)NNC(=O)c2cccnc2)cc1OC	1.7	-2.1	11.6	96.0	nt
COc1ccccc1C(=O)Nc1cc(C)on1	2.5	-9.1	-10.7	97.0	nt
O=C(O)C(=Cc1ccccc1Cl)c1ccccc1	nt	nt	nt	95.0	nt
